Results published in PubChem BioAssay AID1209 (Sanford-Burnham Center for Chemical Genomics, 2008).
Screen size: about 190,000 compounds; about 810 (0.43%) were called active. No stated cut-off is given here; in the data, active means inhibition above about 50%; inactive means the rest. The entries come from a sample that favours actives as a whole.

What follows are compounds tested against Mannose-6-phosphate isomerase (Homo sapiens) (UniProt P34949) (assay: MPI enzyme activity inhibition – biochemical, fluorescence intensity, coupled assay, primary screen (AID 1209;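 further: plate controls were DMSO vehicle for no effect and wells lacking substrate for full effect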)). Settings: purified PMI enzyme, at 20 µM, active compounds read high.
Mannose-6-phosphate isomerase (Homo sapiens), sequence (P34949 whole entry, looked up): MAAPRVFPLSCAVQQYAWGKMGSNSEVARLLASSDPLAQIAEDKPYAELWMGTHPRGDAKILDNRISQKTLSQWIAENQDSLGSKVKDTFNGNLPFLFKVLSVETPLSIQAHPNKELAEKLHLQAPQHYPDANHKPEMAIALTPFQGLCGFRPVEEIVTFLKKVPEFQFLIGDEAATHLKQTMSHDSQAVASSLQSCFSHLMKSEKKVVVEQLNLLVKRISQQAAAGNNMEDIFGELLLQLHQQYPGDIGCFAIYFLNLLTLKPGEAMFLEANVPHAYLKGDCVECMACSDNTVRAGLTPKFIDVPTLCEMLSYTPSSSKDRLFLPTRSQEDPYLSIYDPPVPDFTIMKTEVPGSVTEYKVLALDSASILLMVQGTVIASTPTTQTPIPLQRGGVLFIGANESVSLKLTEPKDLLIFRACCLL

inhibition, active:
CCOC(=O)c1c(N)sc(N)c1C(=O)OCC 60.1%
Oc1c(C(c2cccs2)N2CCN(c3ccccc3)CC2)ccc2cccnc12 (stereo unspecified) 58.8%
CCOC(=O)c1sc(=S)n2c1[nH]c(=O)c1ccc(C(=O)OC)cc12 68.6%
O=C(O)CCCC(=O)Nc1ccc(OCc2nc3ccccc3s2)cc1 58.3%
O=C(CCN1CCN(c2ccccc2)CC1)N/N=C/c1ccc(O)c(O)c1O 57.4%
N#Cc1ccccc1-n1c(N)c(C(=O)N2CCCC2)sc1=S 71%
COc1cccc(CNc2ccc(N3CCC(C)CC3)cc2)c1OC 67.3%
CC(C)(C)C1=Nn2c(nnc2-c2n[nH]c3c2CCC3)SC1 75.8%
COCC(C)N1C(=O)Cc2c1nc(N)c1c(N)nc(N3CCN(c4ccccc4F)CC3)c(C#N)c21 (stereo unspecified) 66.7%
CC1Cc2ccccc2N1C(=O)CSc1nnc(-c2ccc(S(=O)(=O)N3CCCC3)cc2)n1C (stereo unspecified) 60.6%
Cc1ccc([N+](=O)[O-])cc1-c1[nH]c(-c2ccc(O)c(O)c2)nc1-c1ccccc1 51.7%
Cc1cc(C)c2nc3s/c(=C/c4ccccc4)c(=O)n3c2c1 57.6%
Oc1ccc(-c2csc(-c3ccccc3)n2)cc1O 62.6%
O=C(CCCN1C(=O)/C(=C/c2ccccc2)SC1=S)Nc1ccc(O)cc1 73%
C/C(=C\C(=O)c1cccnc1)Nc1ccc(C(=O)O)cc1 81%
CC(=O)c1c(C(=O)O)[nH]c(C(=O)O)c1C 108%
O=[N+]([O-])c1cc(Cl)c(O)c2ncccc12 51.7%
CCn1c2ccccc2c2nc3cc(S(=O)(=O)N4CCOCC4)ccc3nc21 70.3%
CCOC(=O)C(Nc1ccc2ccccc2c1)C(=O)OCC 60.3%

inhibition, inactive:
O=C(Nc1cc(N2CCOCC2)ncn1)NC1(C(F)(F)F)Oc2ccccc2O1 35.5%
Cc1ccc(NC(=O)N(CCCN2CCOCC2)Cc2cccnc2)cc1C -1.1%
Cc1ncc(C[n+]2csc(CCOC(=O)CC34CC5CC(CC(C5)C3)C4)c2C)c(N)n1 -0.1%
COC1OC(COC(=O)CNC(=O)OC(C)(C)C)C(O)C(O)C1O (stereo unspecified) -0.1%
CC(Oc1ccccc1)C(=O)N1CCN=C1SCc1ccccc1 (stereo unspecified) -6.4%
Cc1ccc(/C=N/n2c(C)nnc2C)cc1 3.6%
O=C(Nc1cccc(S(=O)(=O)N2CCCC2)c1)c1ccc2ccccc2n1 10%
CCOc1c(Cl)cc(CNc2ccc(S(N)(=O)=O)cc2)cc1OC -1.5%
Cc1nnc(Sc2cc(NCCCO)c([N+](=O)[O-])c3nonc23)s1 31.1%
S=C(Nc1cccnc1)Nc1cccc2cnccc12 47.5%
COc1ccc(OC)c(NC2c3ccccc3C(=O)N2c2cccnc2)c1 (stereo unspecified) -11.1%
CCOC(=O)c1c(C)oc2c1cc(O)c1ccccc12 13.4%
O=C(NN1CCN(Cc2ccccc2Cl)CC1)c1ccc(Br)cc1 -9.1%
Cc1ccc(-c2ccc(/C=N/N=C3/NC(=O)C(CC(=O)O)S3)o2)c([N+](=O)[O-])c1 (stereo unspecified) 30.5%
Cc1c(N=C2C(=O)Nc3ccccc32)c(=O)n(-c2ccccc2)n1C 0.4%
O=[N+]([O-])c1c(NCCCO)cc(N2CCN(Cc3ccc4c(c3)OCO4)CC2)c2nonc12 13%
Oc1ccccc1/C=N/N1CCCCC1 10.8%
Cc1c(N=CC=Nc2c(C)n(C)n(-c3ccccc3)c2=O)c(=O)n(-c2ccccc2)n1C -0.3%
Cc1cccc(C)c1NC(=O)C1c2cccc[n+]2CC(=O)N1Cc1cccs1 (stereo unspecified) -7.5%
Cc1ccc2c(nc3s/c(=C/c4cccs4)c(=O)n32)c1C -7.9%
Cc1ccccc1N=Cc1cc2c(cc1[N+](=O)[O-])OCO2 22.6%
CCCOc1ccc(C(=O)CCN2CCN(C(=O)OCC)CC2)cc1 -7.1%
Cc1c(N2C(=O)/C(=C3/C(=O)N(C)c4ccccc43)SC2=S)c(=O)n(-c2ccccc2)n1C 11.1%
O=C(N/N=C/c1ccc(N2CCOCC2)o1)c1cccc(F)c1 -2.7%
C=CCOc1c(Cl)cc(CNc2ccc(C)c(Cl)c2)cc1OC 13.1%
CN1/C(=N\O)c2cccc3cccc1c23 5.7%
N#Cc1cn(CCOC(=O)c2cccc(C(F)(F)F)c2)c(=O)[nH]c1=O 4.3%
CCN=c1scc(C)n1/N=C/c1cc(Br)c(O)c(Br)c1 -24.9%
CCOc1ccccc1CN1CCN(S(=O)(=O)CC)CC1 3.5%
Oc1ccc2ccccc2c1/C=N/c1nc2c(s1)CCCC2 45.8%
COc1ccc(S(=O)(=O)N2CC(O)CC2C(=O)OCC(=O)Nc2ccc(Cl)cn2)cc1 (stereo unspecified) 13.3%
CCOC(=O)c1cc(-c2ccccc2)sc1NC(=O)c1ccc(OC)c(OC)c1 42.1%
COc1ccc(C(=O)C2CCCN(C(=O)c3ccccc3C(C)=O)C2)cc1F (stereo unspecified) -0.2%
Cc1ccc2sc(C)[n+](CCO)c2c1 -7.8%
O=C(CSc1ccc(-c2ccc(Br)cc2)nn1)N1CCOCC1 -1.9%
COc1ccc(OC)c(S(=O)(=O)Nc2cccc(C(C)=O)c2)c1 4.2%
COc1cc2c(C(=O)OCCN(C)C)c(CSc3ccccc3)n(C)c2cc1Br 3.3%
Cc1c(C(=O)N2CCN(c3ccc(C(F)(F)F)cn3)CC2)oc2ccccc12 13.3%
CCC(C)c1ccc(O)c(N)c1 (stereo unspecified) 26.6%
CC(=O)N(NC(=O)c1ccc(C)cc1)C1CC(=O)N(c2ccccc2Cl)C1=O (stereo unspecified) -5.8%
CCOC(=O)N1CCN(S(=O)(=O)c2cc(C)c(C)cc2C)CC1 -3.8%
Cc1c(C(=O)N2CCCCC2)sc(N)c1C#N 8.9%
COc1ccc(C(=O)COC(=O)c2cccnc2Cl)c(OC)c1 0.1%
Cc1cc(C(C)(C)C)c(O)c(C(C)(C)C)c1 0%
COc1ccc(S(=O)(=O)N2CCOCC2)cc1NC(=O)CN1CCCCCC1 -4.3%
O=C1/C(=C/c2cccnc2)SC(=NCc2ccccc2)N1Cc1ccccc1 7.3%
O=C1/C(=C\c2ccco2)SC(=S)N1c1ccccc1 22.8%
COC(=O)/C(C(C)=O)=C(\C=C\N(C)C)N(C)C 1%
O=C(CCNC(=O)c1ccccc1Cl)Nc1ccc(Br)c(C(F)(F)F)c1 15%
Cc1ccc(CNC(=O)c2cncc(Br)c2)cc1 10.4%
COc1ccc(Br)cc1C1CC(=O)N2CN(C)CSC2=C1C#N (stereo unspecified) 27.6%
O=C(CCC1CCCCC1)NCCN1C2=NC[C@H](Cc3ccc(O)cc3)N2C[C@H]1Cc1ccc(O)cc1 5%
Cc1cc(=O)n2[nH]c(-c3ccc(F)cc3)nc2n1 7.6%
CC(=O)Oc1ccc2c(=O)c(N3C(=O)c4ccccc4C3=O)c(C)oc2c1C 14.5%
COc1cc(-c2cc(=O)c3ccccc3o2)ccc1O 5.9%
C=CCn1c(NCCOC)nc2c1c(=O)n(C)c(=O)n2C -2.8%
CCOc1ccc(C(=O)Nc2ccc(N3CCCC3)cc2)cc1 -29%
CC(C)(C)NC(=O)NC(=O)Cn1ccsc1=N 5.2%
CC(=O)c1cn(CCCCCCCn2cc(C(C)=O)c(=O)[nH]c2=O)c(=O)[nH]c1=O 1.5%
O=C1NC(=S)S/C1=C\c1ccc(SCc2ccco2)o1 10.3%
Cc1ccn2c(=O)cc(C)nc2c1 4.8%
Cc1ccc(NCCC(=O)c2cccc([N+](=O)[O-])c2)cc1 43.5%
O=C(CSc1nc2ccccc2c(=O)[nH]1)c1ccc(O)cc1O -5.9%
COc1ccccc1OCC(=O)NNC(=O)c1c(-c2ccccc2Cl)noc1C -14.6%
COc1ccc(CC2(C)OC(c3ccc(Cl)cc3)=NN2C(C)=O)cc1 (stereo unspecified) 19%
Cc1cccc(N2C(=O)CC(Sc3ncn[nH]3)C2=O)c1 (stereo unspecified) 34.7%
Clc1ccc(-c2nn3c(-c4ccccn4)nnc3s2)c(Cl)c1 -4.5%
O=C(COC(=O)c1ccccc1Br)NCCC1=CCCCC1 5.8%
COc1ccc(CCNC(=O)CN2CCN(c3cccc(C(F)(F)F)c3)CC2)cc1 3.1%
Cc1ccc(C(=O)CC(=O)c2cc(Cl)ccc2O)cc1 -10.2%
O=C(Nc1cnn(Cc2ccc(F)cc2)c1)C(c1ccccc1)c1ccccc1 16%
O=S(=O)(c1cccs1)N1CCN(c2ccccn2)CC1 5.9%
COc1ccc(/C=N\NC(=O)COc2ccc(C(C)(C)C)cc2)cc1Cn1nc(C)cc1C -2.3%
Cc1ccc(OCc2nnc(NC(=O)c3ccco3)s2)cc1 -5.1%
COc1ccccc1N1C(=N)S/C(=C\c2ccc(-c3ccccc3C(=O)O)o2)C1=O -36.9%
O=C(Cc1c[nH]c2ccccc12)N1CCN(c2ccccc2)CC1 -10.2%
Cc1ccc(S(=O)(=O)NCCOc2nc(N(C)C)nc(N3CCOCC3)n2)cc1 16.3%
